Several values for one entry are separate records, joined by “and”; a condition that tells them apart may be missing. Equal values may be shown once. Inconclusive results are not listed. Activity calls are given as the source filed them. The call rests on the fitted dose curve; in most records, active means well fitted inhibition curve with a large enough effect; inconclusive means small, poorly fitted or top-dose-only effect; inactive means flat fitted curve, though single readings scatter.
Experiments:
[1] = tested on: CRL-7250; assay: Cytotoxic Profiling of Annotated Libraries Using Quantitative High-Throughput Screening (AID 1296008); settings: Five cell lines viability, CellTiter-Glo ATP luminescence, 48-72 h; max response: stronger effect = lower value; further: potency means the concentration at half of the fitted maximal effect; on max response: on the % scale 0 is the no-effect control and ±100 the full control effect
How it was run: (§1)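 Cells exposed to compounds for 48 or 72 hr at 37 degrees Celsius. Viability read as ATP-coupled luminescence with CellTiter-Glo after 10 min at room temperature.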

[2] = tested on: HaCat; assay: as above; settings: Five cell lines viability, CellTiter-Glo ATP luminescence, 48-72 h; max response: stronger effect = lower value
How it was run: as §1

[3] = tested on: NIH3T3; assay: as above; settings: Five cell lines viability, CellTiter-Glo ATP luminescence, 48-72 h; max response: stronger effect = lower value
How it was run: as §1

[4] = tested on: CRL-7250; assay: qHTS assay to identify novel small-molecules to repurpose for Merkel cell carcinoma treatment (AID 1296009); settings: MCC and control cell lines, CellTiter-Glo viability, 72 h; at 44.8 µM (top of the series) unless noted; further: potency means the concentration at half of the fitted maximal effect
How it was run: (§2)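 Cells were treated for 72 hr at 37 degree celsius with compounds in 8- or 11-point dose response. Viability was read by CellTiter-Glo luminescence, normalized to no-cell (cytotoxicity) and DMSO controls.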

[5] = tested on: HACAT; assay: as above; settings: MCC and control cell lines, CellTiter-Glo viability, 72 h; at 44.8 µM (top of the series) unless noted
How it was run: as §2

[6] = tested on: HEK293T; assay: as above; settings: MCC and control cell lines, CellTiter-Glo viability, 72 h; at 44.8 µM (top of the series) unless noted
How it was run: as §2

[7] = tested on: MCC-13; assay: as above; settings: MCC and control cell lines, CellTiter-Glo viability, 72 h; series mostly up to 46 µM
How it was run: as §2

[8] = tested on: MCC-26; assay: as above; settings: MCC and control cell lines, CellTiter-Glo viability, 72 h; series mostly up to 46 µM
How it was run: as §2

[9] = tested on: MKL-1; assay: as above; settings: MCC and control cell lines, CellTiter-Glo viability, 72 h; series mostly up to 46 µM
How it was run: as §2

[10] = tested on: MKL-2; assay: as above; settings: MCC and control cell lines, CellTiter-Glo viability, 72 h; series mostly up to 46 µM
How it was run: as §2

[11] = tested on: PC15; assay: qHTS profiling for inhibitors of Plasmodium falciparum proliferation (AID 504749);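 further: 0% = DMSO vehicle and full inhibition = artemisinin control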; settings: P. falciparum in erythrocytes, SYBR Green DNA, 72 h; series mostly up to 28.7 µM
How it was run: (§3)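 P. falciparum-infected erythrocytes (0.3% parasitemia, 2.5% hematocrit) incubated with compound 72 h at 37 C, 5% CO2. Parasite DNA detected by SYBR Green after lysis, overnight at room temperature; normalised to 0.29 uM artemisinin and DMSO.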

[12] = tested on: PC26; assay: as above; settings: P. falciparum in erythrocytes, SYBR Green DNA, 72 h; series mostly up to 28.7 µM
How it was run: as §3

[13] = tested on: PC49; assay: as above; settings: P. falciparum in erythrocytes, SYBR Green DNA, 72 h; series mostly up to 28.7 µM
How it was run: as §3

[14] = tested on: SC27B; assay: as above; settings: P. falciparum in erythrocytes, SYBR Green DNA, 72 h; series mostly up to 28.7 µM
How it was run: as §3

[15] = tested on: TAB109; assay: as above; settings: P. falciparum in erythrocytes, SYBR Green DNA, 72 h; series mostly up to 28.7 µM
How it was run: as §3

[16] = tested on: TAB113; assay: as above; settings: P. falciparum in erythrocytes, SYBR Green DNA, 72 h; series mostly up to 28.7 µM
How it was run: as §3

[17] = tested on: TAB165; assay: as above; settings: P. falciparum in erythrocytes, SYBR Green DNA, 72 h; series mostly up to 28.7 µM
How it was run: as §3

[18] = tested on: W2; assay: as above; settings: P. falciparum in erythrocytes, SYBR Green DNA, 72 h; series mostly up to 28.7 µM
How it was run: as §3

[19] = tested on: HEK293; assay: Cytotoxic Profiling of Annotated Libraries Using Quantitative High-Throughput Screening (AID 1296008); settings: Five cell lines viability, CellTiter-Glo ATP luminescence, 48-72 h; max response: stronger effect = lower value; further: potency means the concentration at half of the fitted maximal effect; on max response: on the % scale 0 is the no-effect control and ±100 the full control effect
How it was run: as §1

[20] = tested on: KB-3-1; assay: as above; settings: Five cell lines viability, CellTiter-Glo ATP luminescence, 48-72 h; max response: stronger effect = lower value
How it was run: as §1
Further: nearly all actives have a fitted effect of over 60% in size.

CC(C)(N)Cc1ccccc1Cl
inactive: outcome [1] | outcome [2] | max response [3] -1.53% | outcome [4] | outcome [5] | outcome [6] | outcome [7] | Potency [8] | Potency [9] | Potency [10]

CC(C)=CC1C(C(=O)OCN2C(=O)C3=C(CCCC3)C2=O)C1(C)C (centres undefined)
inactive: Potency [11] | Potency [12] | Potency [13] | Potency [14] | Potency [15] | Potency [16] | Potency [17] | Potency [18] | max response [19] -22.7% | outcome [2] | max response [20] 2.15% | max response [3] -1.87% | outcome [5] | outcome [7] | Potency [8] | Potency [9] | Potency [10]

C[C@]12CC[C@H]3[C@@H](CCC4=CC(=O)CC[C@@H]43)[C@@H]1CC[C@@H]2OC(=O)CCC1CCCCC1
inactive: outcome [1] | max response [2] 2.69% | outcome [3] | outcome [4] | outcome [7] | Potency [9]

C[C@]12CCC(=O)C=C1CC[C@@H]1[C@@H]2CC[C@@]2(C)[C@H]1CC[C@]2(C)O
inactive: max response [1] 2.75% | outcome [2] | max response [20] -6.95% and 1.16% | max response [3] -3.69% | outcome [5] | outcome [7] | Potency [8] | Potency [9]

CN1CCC(O)(c2ccc(F)cc2)C(C(=O)c2ccc(F)cc2)C1 (centres undefined)
inactive: Potency [11] | Potency [12] | Potency [13] | Potency [14] | Potency [15] | Potency [16] | Potency [17] | max response [1] -1.09% | outcome [2] | max response [20] 8.12% | max response [3] 2.95% | outcome [5] | outcome [7] | Potency [8] | Potency [9]

COc1cc(CC(C)N)cc(OC)c1OC (centres undefined)
inactive: max response [1] -18.9% | max response [2] 2.22% | max response [20] -7.25% | max response [3] -5.38% | outcome [7] | Potency [9] | Potency [10]

C[C@]12CC[C@@H]3c4ccc(OC(=O)N(CCCl)CCCl)cc4CC[C@H]3[C@@H]1CC[C@@H]2O
active: Potency [19] 29.9 µM
inactive: Potency [11] | Potency [12] | Potency [13] | Potency [14] | Potency [15] | Potency [16] | Potency [17] | Potency [18] | max response [20] -1.74% | outcome [7] | Potency [9] | Potency [10]

O=c1c(C2CC(c3ccc(-c4ccc(Br)cc4)cc3)Cc3ccccc32)c(O)sc2ccccc12 (centres undefined)
inactive: max response [1] 0.288% | outcome [7] | Potency [9] | Potency [10]

C[C@]12CC[C@H]3[C@@H](CCC4=CC(=O)CC[C@@H]43)[C@@H]1CC[C@@H]2OC(=O)CCc1ccco1
inactive: max response [1] -3% | outcome [2] | max response [3] -2.06% | outcome [5] | outcome [7]

Clc1ccccc1N1CCNCC1
inactive: outcome [2] | outcome [3] | outcome [5] | outcome [6] | outcome [7] | Potency [8] | Potency [9] | Potency [10]

CCCC(C)(COC(N)=O)COC(N)=O
inactive: Potency [11] | Potency [12] | Potency [13] | Potency [14] | Potency [15] | Potency [16] | Potency [17] | max response [20] 1.51%

CCC(C)(C)c1ccc(O)cc1
inactive: Potency [11] | Potency [12] | Potency [13] | Potency [14] | Potency [15] | Potency [16] | Potency [17] | Potency [18] | max response [2] 2.15% | max response [20] 14.4% | max response [3] 3.56% | outcome [6] | outcome [7] | Potency [8] | Potency [9] | Potency [10]

CCCNC(C)C(=O)Nc1c(C)csc1C(=O)OC (centres undefined)
inactive: outcome [4]

CC[N+](C)(CC)CCOC(=O)C1c2ccccc2Oc2ccccc21
inactive: outcome [4]

COc1cccc(C(=O)CCN[C@@H](C)[C@H](O)c2ccccc2)c1
active: Potency [10] 15 µM
inactive: outcome [2] | max response [20] 25.7% | max response [3] -18.8% | outcome [5] | outcome [7] | Potency [8]

CN[C@@H](C)Cc1ccccc1
inactive: max response [20] -3.3%

O=C(C1CCCCC1)N1CC(=O)N2CCCc3ccccc3C2C1 (centres undefined)
inactive: outcome [4]

Clc1ccc2c(c1)C(c1ccccc1)=NCc1nncn1-2
inactive: Potency [11] | Potency [12] | Potency [13] | Potency [14] | Potency [15] | Potency [16] | Potency [17] | Potency [18] | max response [20] 2.88%

CCN(CC)CC#CCOC(=O)C(O)(c1ccccc1)C1CCCCC1 (centres undefined)
inactive: outcome [4]

COc1cc(/C=C/C(N)=O)cc(OC)c1OC
inactive: outcome [4]

— PubChem BioAssay (NCATS)
